Shown are actives, neighbours in structure and some others; about 19% of the full set was active somewhere.
IL-1B inflam inh: inhibitors of inflammasome signaling (IL-1 beta secretion); THP-1 LPS/ATP IL-1B secretion, AlphaLISA, 16 h; active compounds read low; activity change, % at 57.5 µM; 4.7% of 360,000 active; in the data active = activity change below about -50%; inconclusive = mostly about -30% to -49%; note: % is set by controls: 0 for no effect and ±100 for the full control effect
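THP-1 cells pretreated 1 hr with compounds (up to 57.5 uM final), then stimulated with LPS (250 ng/mL final) plus ATP (1.25 mM final); secreted IL-1B measured by AlphaLISA after 16 hr, decreased signal indicating inhibition.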
TDP1 cell noCPT: qHTS for Inhibitors of human tyrosyl-DNA phosphodiesterase 1 (TDP1): qHTS in cells in absence of CPT; DT40 Tdp1-/- hTDP1 cells, no CPT, ATP luminescence, 48 h; Potency, µM (doses to about 46.2 µM), for inactives: at the top dose activity change, negative = growth inhibition, actives largely listed as inhibitors; 15% of 420,000 active; AID 686978, 2013; note: potency is the fitted concentration of half-maximal effect; % is set by controls: 0 for no effect and ±100 for the full control effect; nearly all actives have a fitted effect of over 55% in size
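Readout: luminescence from CellTiter-Glo after 30 min in the dark at RT. Cells: DT40 Tdp1-/- with stable hTDP1, 400/well. Exposure: compounds alone, ≥48 hr, 37 °C.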
TGFb inhibitor: inhibitors of TGF-b signaling; Potency, µM (highest dose often 46.1 µM), without a hit: top-dose activity, negative = inhibition, hits mostly inhibitors; 1.2% of 410,000 active; HepG2 CAGA-GFP TGF-b/SMAD3 reporter, GFP fluorescence, 18 h; TGF-beta stimulated, 500 pg/mL final; note: potency is the fitted concentration of half-maximal effect; % is set by controls: 0 for no effect and ±100 for the full control effect; nearly all actives have a fitted effect of over 65% in size
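Using HEPG2 CAGA-GFP reporter cells at 1000 cells/well, we pinned test compounds, stimulated with recombinant TGF-beta (500 pg/mL final) and measured total well GFP after 18 h.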
S-ASM inh: human S-ASM enzyme inhibition. Potency, µM (highest dose often 57.5 µM), without a hit: top-dose activity change, negative = inhibition, hits mostly inhibitors. placental ASM, HMU-PC fluorogenic substrate, 60 min. 0.006% of 340,000 active; note: potency is the fitted concentration of half-maximal effect
Target sequence (P17405 47-631 limits assumed): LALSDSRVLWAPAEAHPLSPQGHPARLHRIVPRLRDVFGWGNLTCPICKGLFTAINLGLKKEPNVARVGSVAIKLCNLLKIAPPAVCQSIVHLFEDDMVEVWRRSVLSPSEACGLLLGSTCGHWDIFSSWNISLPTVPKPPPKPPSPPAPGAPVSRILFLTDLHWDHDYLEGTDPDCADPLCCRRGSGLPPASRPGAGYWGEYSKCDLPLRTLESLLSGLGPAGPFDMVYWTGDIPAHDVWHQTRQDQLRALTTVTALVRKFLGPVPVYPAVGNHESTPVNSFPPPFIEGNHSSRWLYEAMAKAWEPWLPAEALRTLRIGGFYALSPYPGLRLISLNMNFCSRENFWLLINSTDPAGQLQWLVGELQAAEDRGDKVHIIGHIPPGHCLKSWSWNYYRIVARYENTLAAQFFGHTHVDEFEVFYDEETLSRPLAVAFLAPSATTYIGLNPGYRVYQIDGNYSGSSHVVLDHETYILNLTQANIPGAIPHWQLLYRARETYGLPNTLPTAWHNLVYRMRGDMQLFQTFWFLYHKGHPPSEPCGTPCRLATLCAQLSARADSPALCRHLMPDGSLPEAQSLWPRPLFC
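qHTS format. ASM enzyme prepared from human placenta hydrolyses the fluorogenic substrate HMU-PC0 (9 uM final) over 60 min at 37 °C after a 10 min compound preincubation.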
HepG2 viability: kills HepG2 cells in TGF-b inhibitor counter-screen; HepG2 CAGA-GFP viability, ATP luminescence, 18 h; Potency, µM (titrated, usually from 46.1 µM), for inactives: at the highest dose activity change, negative = cytotoxicity, usual class: cytotoxic; 0.76% of 410,000 active; AID 588856; note: potency is the fitted concentration of half-maximal effect
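CellTiter-Glo luminescence gave cytotoxicity after 18 hours at 37 degrees C. The cells were HepG2 CAGA-GFP in 1% FBS DMEM, stimulated with 500 pg/mL TGF-beta after compound addition. %Activity was normalised to no-cell wells (complete cell-killing) and DMSO (no toxicity), and curves were fitted and classified.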
DT40 TDP1 CPT: growth inhibition of DT40 Tdp1-/-;hTDP1 cells with camptothecin (screen for TDP1 inhibitors). chicken DT40 Tdp1-/-;hTDP1 cells + 20 nM CPT, ATP luminescence, 48 h. Potency, µM (highest dose often 46.2 µM), without a hit: at the top dose activity change, negative = growth inhibition, actives largely listed as inhibitors. 12% of 420,000 active; note: potency is the fitted concentration of half-maximal effect; % is set by controls: 0 for no effect and ±100 for the full control effect; nearly all actives have a fitted effect of over 55% in size
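Cell growth measured by CellTiter-Glo luminescence after a minimum 48 h, 37 C compound exposure with 20 nM CPT in Tdp1-knockout DT40 cells stably expressing hTDP1, seeded 400/well; qHTS titration format.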
Starred values were filed as active, the others as inactive; ? = inconclusive; nt = no result given. Unless noted, calls come from the whole dose curve; as a rule, active = well fitted curve in the direction sought with a large enough effect; inconclusive = small, poorly fitted or top-dose-only effect, or another doubt; inactive = no such curve, though single readings can be large; an effect the other way counts as inactive or inconclusive.

SMILES	IL-1B inflam inh	TDP1 cell noCPT	TGFb inhibitor	S-ASM inh	HepG2 viability	DT40 TDP1 CPT
OCc1cn(-c2ccccc2)nc1-c1ccc(Br)cc1	-8	-1%	?	-8%	-55%	-2%
Cc1cc(Br)c(NC(=O)COC(=O)c2ccc[n+]([O-])c2)c(Br)c1	1	-2%	-2%	-1%	6%	6%
Cn1c(=O)[nH]c(=O)c2c1nc(Br)n2CCCSc1nc2ccccc2o1	32	26µM*	?	-1%	-49%	?
CCCCN(C(=O)CCCSc1nc2ccccc2[nH]1)c1c(N)n(Cc2ccccc2)c(=O)[nH]c1=O	-90*	-3%	5%	nt	3%	6%
O=C(N/N=C/C=C/c1ccco1)c1ccccc1Cl	-10	16µM*	-28%	1%	-14%	?
C[C@@]12C(=O)Nc3ccccc3C(=O)N1[C@H]1c3cc(Br)ccc3OC[C@@H]1[C@@H]2c1ccccc1	-5	?	?	?	-27%	?
CCc1nc2ccccc2[nH]1	-10	-2%	-20%	-1%	-17%	-9%
CSCC(C)N1CCC(Oc2cccc(C(=O)NCc3ccccn3)c2)CC1 (stereo unspecified)	23	1%	-7%	7%	-21%	-8%
O=[N+]([O-])c1ccc(CNc2cccc(Cl)c2)s1	-95*	?	?	-1%	-4%	?
CC(C)(C)NC(=O)CSc1nc2ccc(NC(=O)CSc3nnnn3Cc3ccccc3)cc2s1	-29	10µM*	?	-9%	-27%	8.2µM*
Cc1ccc(O)c(NC(=S)NC(=O)/C=C/c2ccccc2)c1	-14	-27%	-1%	-2%	-18%	24%
Brc1cccc[n+]1CCCC[n+]1ccccc1Br	nt	16µM*	8%	nt	-16%	8.9µM*
COc1cc(/C=N/NC(=O)c2cc(-c3c(C)nn(-c4ccccc4)c3C)n[nH]2)ccc1O	-29	?	19%	-14%	-31%	23µM*
Cn1c(C(=O)N2CCN(c3ccc(Cl)cc3)CC2)cc2c(=O)[nH]c3ccccc3c21	?	21µM*	-11%	-12%	-28%	?
CCCCN1CC[C@H]2C=CC[C@@H](C(=O)NCc3cccnc3)[C@H]2C1=O	nt	5%	-4%	nt	-1%	2%
N#CSCC(=O)c1cccc2ccccc12	-61*	4.6µM*	?	2%	-34%	4.6µM*
CC[n+]1c(/C=C/C=C/N(C(C)=O)c2ccccc2)sc2ccccc21	0	21µM*	170%	-18%	-15%	?
CC1=C(C(=O)OC2CCCC2)C(c2ccc(Cl)cc2)CC(=O)N1 (stereo unspecified)	nt	?	-11%	nt	-7%	?
O=c1c2ccccc2nc(/C=C/c2ccc(Cl)cc2)n1CCO	-74*	?	-23%	-5%	-3%	21µM*
C=CCn1c(CCNC(=O)c2ccc(Cl)c(Cl)c2)nnc1SCCOc1ccc(OC)cc1	?	26µM*	?	-16%	1%	?
S=C(NCCN(C1CCCCC1)C1CCCC1)Nc1cccc(Cl)c1	nt	16µM*	?	6%	-81%	?
CCc1nc2ccc(Cc3ccc4nc(CC)[nH]c4c3)cc2[nH]1	-10	23µM*	?	8%	-11%	13µM*
O=C(NC1CCCCC1)C(c1ccco1)N(C(=O)c1csnn1)c1ccc(Cl)cc1 (stereo unspecified)	-3	?	-15%	?	11%	?

Compound activity deposited in PubChem BioAssay by National Center for Advancing Translational Sciences (NCATS).
